Conditions in all cases: mRNA level, 48 h; actives raise or lower the signal
Read-out in test [1]: Bcl-2 (BAX) gene, BAX (gene 581)
Description: LTEA_HepaRG_BAX: Life Technologies and Expression Analysis (LTEA) Assay for Bcl-2 (BAX) gene using HepaRG (AID 2283470). Summed up:
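Human HepaRG cells treated in duplicate for 48 h across eight concentrations (max 100 uM, 0.5% DMSO); BAX expression measured by qRT-PCR.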

Read-out in test [2]: adenosine kinase (ADK) gene, ADK (gene 132)
Briefly: LTEA_HepaRG_ADK: Life Technologies and Expression Analysis (LTEA) Assay for adenosine kinase (ADK) gene using HepaRG (AID 2283471). Summed up:
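HepaRG (human liver), 48 h chemical exposure, 8-pt half-log series, top 100 uM, 0.5% DMSO vehicle. Readout: ADK mRNA by qRT-PCR vs housekeeping genes; bidirectional curve fit relative to DMSO baseline.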

Read-out in test [3]: Alpha-fetoprotein (AFP) gene, AFP (gene 174)
Description: LTEA_HepaRG_AFP: Life Technologies and Expression Analysis (LTEA) Assay for Alpha-fetoprotein (AFP) gene using HepaRG (AID 2283472). Summed up:
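Measures AFP mRNA change in HepaRG after 48 h chemical exposure (8 half-log concentrations, highest 100 uM, 0.5% DMSO). Fold change relative to DMSO, fitted in both directions.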

Read-out in another test: BCL2L11 (gene 10018)
Description: LTEA_HepaRG_BCL2L11: Life Technologies and Expression Analysis (LTEA) Assay for Bcl-2 (BCL2L11) gene using HepaRG (AID 2283473). Summed up:
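HepaRG, 48 h exposure, 8-pt half-log series from 100 uM in 0.5% DMSO, duplicates; qRT-PCR (Fluidigm TaqMan) for BCL2L11, housekeeping-normalized; bidirectional curve fit relative to DMSO baseline.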

Read-out in test [4]: Apoptosis regulator Bcl-2 (Homo sapiens) (UniProt P10415)
Description: LTEA_HepaRG_BCL2: Life Technologies and Expression Analysis (LTEA) Assay for Bcl-2 gene using HepaRG (AID 2283475). Summed up:
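Each chemical was tested in duplicate on HepaRG cultures held in serum-free induction medium for 48 h, highest concentration 100 uM with half-log dilutions. Transcript levels came from multiplexed qRT-PCR, normalised to housekeeping genes; activity was scored in either direction relative to DMSO.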

Read-out in test [5]: Bcl-2 (BID) gene, BID (gene 637)
Description: LTEA_HepaRG_BID: Life Technologies and Expression Analysis (LTEA) Assay for Bcl-2 (BID) gene using HepaRG (AID 2283476). Summed up:
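Assay used HepaRG hepatic cells treated 48 h in serum-free medium with half-log dilutions from 100 uM. Endpoint: BID mRNA, qRT-PCR, normalized to ACTB/GAPDH/POLR2A.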

Read-out in a further test: Caspase-3 (Homo sapiens) (UniProt P42574)
Briefly: LTEA_HepaRG_CASP3: Life Technologies and Expression Analysis (LTEA) Assay for cysteine-aspartic acid protease (CASP3) using HepaRG (AID 2283477). Summed up:
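HepaRG, 48 h exposure, 8 conc. (top 100 uM, half-log steps, duplicate), 0.5% DMSO vehicle; qRT-PCR of CASP3 transcript, housekeeping-normalised (ACTB/GAPDH/POLR2A); bidirectional curve fit vs DMSO baseline.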

Read-out in test [6]: Cytochrome P450 (CYP24A1), CYP24A1 (gene 1591)
Description: LTEA_HepaRG_CYP24A1: Life Technologies and Expression Analysis (LTEA) Assay for Cytochrome P450 (CYP24A1) using HepaRG (AID 2283478). Summed up: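 qRT-PCR read-out: CYP24A1 transcript levels normalized to three housekeeping genes, bidirectional curve fits against 0.5% DMSO baseline. Human HepaRG cells treated 48 h with chemicals at eight concentrations from 100 uM in half-log steps.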

Read-out in test [7]: Cytochrome P450 (CYP1A2), CYP1A2 (gene 1544)
Description: LTEA_HepaRG_CYP1A2: Life Technologies and Expression Analysis (LTEA) Assay for Cytochrome P450 (CYP1A2) using HepaRG (AID 2283479). Summed up:
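HepaRG, 48 h exposure, top 100 uM, half-log 8-pt, 0.5% DMSO vehicle, duplicates. Readout: TaqMan qRT-PCR of CYP1A2 mRNA, housekeeping-normalized (ACTB/GAPDH/POLR2A). Gain/loss fit relative to DMSO baseline.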

Read-out in test [8]: cysteine-aspartic acid protease (CASP8), CASP8 (gene 841)
Description: LTEA_HepaRG_CASP8: Life Technologies and Expression Analysis (LTEA) Assay for cysteine-aspartic acid protease (CASP8) using HepaRG (AID 2283480). Summed up: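 CASP8 transcript measured by TaqMan qRT-PCR with ACTB/GAPDH/POLR2A normalization, after 48 h chemical exposure of HepaRG cells in serum-free induction medium. Eight concentrations, top 100 uM, half-log steps, 0.5% DMSO vehicle; fits in both directions versus DMSO.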

Read-out in test [9]: Cytochrome P450 (CYP2B6), CYP2B6 (gene 1555)
Description: LTEA_HepaRG_CYP2B6: Life Technologies and Expression Analysis (LTEA) Assay for Cytochrome P450 (CYP2B6) using HepaRG (AID 2283481). Summed up:
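Read-out is CYP2B6 mRNA by TaqMan qRT-PCR, normalized to three housekeeping genes and fitted bidirectionally against 0.5% DMSO baseline. Human HepaRG cells received test chemicals for 48 h, top concentration 100 uM, half-log dilutions.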

Read-out in test [10]: Cytochrome P450 2C19 (Homo sapiens) (UniProt P33261)
Description: LTEA_HepaRG_CYP2C19: Life Technologies and Expression Analysis (LTEA) Assay for CYP2C19 using HepaRG (AID 2283482). Summed up:
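HepaRG, 48 h chemical exposure, 8-pt half-log series from 100 uM in 0.5% DMSO, duplicates. Readout: CYP2C19 mRNA by TaqMan qRT-PCR, housekeeping-normalized. Bidirectional fit vs DMSO baseline; phenobarbital 1mM as induction control.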

Read-out in a further test: CYP2C8 (gene 1558)
Description: LTEA_HepaRG_CYP2C8: Life Technologies and Expression Analysis (LTEA) Assay for CYP2C8 using HepaRG (AID 2283483). Summed up:
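CYP2C8 expression measured by TaqMan qRT-PCR and normalized to three housekeeping genes. HepaRG cultures were treated for 48 h with an eight-point half-log series topping at 100 uM, vehicle 0.5% DMSO, duplicates; fitted both directions against DMSO.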

Read-out in a further test: CYP2C9 (gene 1559)
Description: LTEA_HepaRG_CYP2C9: Life Technologies and Expression Analysis (LTEA) Assay for CYP2C9 using HepaRG (AID 2283484). Summed up:
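CYP2C9 transcript level, quantified by TaqMan qRT-PCR against three housekeeping genes, was fitted bidirectionally relative to 0.5% DMSO. HepaRG cultures were treated 48 h, in duplicate, at eight half-log concentrations topping at 100 uM.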

Read-out in the next test: CYP2E1 (gene 1571)
Description: LTEA_HepaRG_CYP2E1: Life Technologies and Expression Analysis (LTEA) Assay for CYP2E1 using HepaRG (AID 2283485). Summed up: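 Assay uses 48 h exposure of HepaRG hepatic cells, eight concentrations to 100 uM. Expression of CYP2E1 is quantified by TaqMan qRT-PCR with ACTB, GAPDH and POLR2A normalization; curves fitted in both directions relative to vehicle.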

Read-out in a further test: CYP4A11 (gene 1579)
Description: LTEA_HepaRG_CYP4A11: Life Technologies and Expression Analysis (LTEA) Assay for CYP4A11 using HepaRG (AID 2283486). Summed up:
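CYP4A11 transcript levels were quantified by TaqMan qRT-PCR after HepaRG human liver cells were treated for 48 hours with test chemicals (top 100 uM, half-log dilutions, 0.5% DMSO). Gain or loss of signal was fitted relative to DMSO.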

Read-out in test [11]: Cytochrome P450 3A4 (Homo sapiens) (UniProt P08684)
Description: LTEA_HepaRG_CYP3A4: Life Technologies and Expression Analysis (LTEA) Assay for CYP3A4 using HepaRG (AID 2283487). Summed up:
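CYP3A4 transcript measured by TaqMan qRT-PCR and normalized to three housekeeping genes after 48 h chemical exposure of human HepaRG cells. Top concentration 100 uM, half-log steps, 0.5% DMSO vehicle; gain or loss fitted against DMSO baseline.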

Read-out in test [12]: Pro-epidermal growth factor (Homo sapiens) (UniProt P01133)
Description: LTEA_HepaRG_EGF: Life Technologies and Expression Analysis (LTEA) Assay for Epidermal growth factor (EGF) using HepaRG (AID 2283489). Summed up: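 qRT-PCR readout of EGF transcript after 48 h chemical exposure of HepaRG cells; eight concentrations from 100 uM down in half-log steps, duplicate wells, 0.5% DMSO vehicle. Bidirectional curve fitting against DMSO baseline.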

Read-out in test [13]: Apolipoprotein A-V (APOA5) gene, APOA5 (gene 116519)
Briefly: LTEA_HepaRG_APOA5: Life Technologies and Expression Analysis (LTEA) Assay for Apolipoprotein A-V (APOA5) gene using HepaRG (AID 2283474). Summed up: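 HepaRG, 48 h chemical exposure in serum-free induction medium, 8-pt half-log series (top 100 uM), 0.5% DMSO vehicle, duplicates. Readout: APOA5 mRNA by qRT-PCR, housekeeping-normalized; bidirectional fit vs DMSO baseline.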

Read-out in test [14]: DNA damage-inducible transcript 3 (DDIT3), DDIT3 (gene 1649)
Description: LTEA_HepaRG_DDIT3: Life Technologies and Expression Analysis (LTEA) Assay for DNA damage-inducible transcript 3 (DDIT3) using HepaRG (AID 2283488). Summed up: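 Eight-point concentration-response (100 uM highest, half-log dilutions) in HepaRG, 48 h, duplicate wells. Endpoint: qRT-PCR mRNA, normalized (ACTB, GAPDH, POLR2A), bidirectional fitting with DMSO as baseline.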

Activity calls are given as the source filed them. The calls were made as follows: active = hit-call score of the fitted dose curve at least 0.9, where 1 is the maximum; inactive = score below 0.9.

Sequence of Caspase-3 (Homo sapiens) (P42574 whole entry, looked up): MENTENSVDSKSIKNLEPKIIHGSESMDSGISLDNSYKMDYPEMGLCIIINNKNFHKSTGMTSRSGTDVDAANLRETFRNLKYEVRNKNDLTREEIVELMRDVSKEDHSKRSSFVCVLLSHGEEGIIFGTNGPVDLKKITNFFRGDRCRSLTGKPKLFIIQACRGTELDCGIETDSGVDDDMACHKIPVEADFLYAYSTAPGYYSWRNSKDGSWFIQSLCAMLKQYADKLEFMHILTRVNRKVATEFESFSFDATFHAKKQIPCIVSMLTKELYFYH
Sequence of Apoptosis regulator Bcl-2 (Homo sapiens) (P10415 whole entry, looked up): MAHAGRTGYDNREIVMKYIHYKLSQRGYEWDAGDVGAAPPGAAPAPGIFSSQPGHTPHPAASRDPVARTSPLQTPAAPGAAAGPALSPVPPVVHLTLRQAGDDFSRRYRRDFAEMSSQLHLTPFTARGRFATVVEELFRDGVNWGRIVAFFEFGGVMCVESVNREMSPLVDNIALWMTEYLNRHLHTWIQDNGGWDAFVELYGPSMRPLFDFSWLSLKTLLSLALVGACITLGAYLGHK
Sequence of Cytochrome P450 2C19 (Homo sapiens) (P33261 whole entry, looked up): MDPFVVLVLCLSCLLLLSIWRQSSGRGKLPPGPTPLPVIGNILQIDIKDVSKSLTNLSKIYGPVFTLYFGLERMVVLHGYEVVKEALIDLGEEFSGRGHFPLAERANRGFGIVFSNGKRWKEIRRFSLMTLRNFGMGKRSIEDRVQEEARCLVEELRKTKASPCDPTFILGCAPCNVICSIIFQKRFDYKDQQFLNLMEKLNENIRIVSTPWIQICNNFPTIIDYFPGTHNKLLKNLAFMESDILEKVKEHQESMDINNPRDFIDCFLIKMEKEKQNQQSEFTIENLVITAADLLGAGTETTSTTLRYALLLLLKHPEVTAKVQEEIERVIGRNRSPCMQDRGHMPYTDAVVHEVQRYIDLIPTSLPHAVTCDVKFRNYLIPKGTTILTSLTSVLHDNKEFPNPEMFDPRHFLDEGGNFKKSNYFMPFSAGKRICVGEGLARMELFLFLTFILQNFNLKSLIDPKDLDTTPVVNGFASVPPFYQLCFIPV
Sequence of Cytochrome P450 3A4 (Homo sapiens) (P08684 whole entry, looked up): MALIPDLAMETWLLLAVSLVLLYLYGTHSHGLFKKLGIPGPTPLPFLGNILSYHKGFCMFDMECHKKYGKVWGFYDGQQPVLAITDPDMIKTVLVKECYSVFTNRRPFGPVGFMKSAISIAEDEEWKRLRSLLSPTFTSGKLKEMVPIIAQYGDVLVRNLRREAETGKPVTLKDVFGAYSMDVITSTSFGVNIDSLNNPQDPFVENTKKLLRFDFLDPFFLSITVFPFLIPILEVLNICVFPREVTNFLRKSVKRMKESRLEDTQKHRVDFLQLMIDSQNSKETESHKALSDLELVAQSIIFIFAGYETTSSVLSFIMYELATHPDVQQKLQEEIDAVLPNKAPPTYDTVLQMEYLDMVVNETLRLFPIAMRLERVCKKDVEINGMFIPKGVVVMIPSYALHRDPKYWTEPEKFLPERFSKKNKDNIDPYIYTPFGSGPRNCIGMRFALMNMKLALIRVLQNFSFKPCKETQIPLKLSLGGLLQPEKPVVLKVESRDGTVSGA

Take `O=C(O)CC(O)(CC(=O)O)C(=O)O`: the compound was called inactive (in [1]; in test [2]; in test [3]; with BCL2L11 (gene 10018); in test [4]; in test [5]). The call (with Caspase-3 (Homo sapiens); in [6]; in test [7]; in [8]; in test [9]; in test [10]) was inactive. Also, the compound was classed as inactive (with CYP2C8 (gene 1558); in the test with CYP2C9 (gene 1559); with CYP2E1 (gene 1571); with CYP4A11 (gene 1579); in [11]; in test [12]).
In general, AC50 refers to the concentration giving half of the maximal activity seen. `O=C1OC(c2ccc(O)cc2)(c2ccc(O)cc2)c2ccccc21`: the outcome (in test [1]; in test [2]; with BCL2L11 (gene 10018); in test [13]; in test [5]; with Caspase-3 (Homo sapiens)) was inactive. Moreover, the result (in test [6]; in test [8]; with CYP2E1 (gene 1571); in [14]; in test [12]) was inactive. Also, the AC50 in [3] was 77.4 µM (active); in [4], 50 µM (active); in test [7], 72.4 µM (active); in test [9], 84.7 µM (active); in test [10], 76.9 µM (active); with CYP2C8 (gene 1558), 78.7 µM (active). The concentration at half-maximal activity (AC50) with CYP2C9 (gene 1559) was 82 µM (active).
Take `CC(C)NCC(O)c1ccc(O)c(O)c1` (configuration not stated): the outcome (in test [1]; in test [2]; with BCL2L11 (gene 10018); in test [13]; with Caspase-3 (Homo sapiens); in [6]) was inactive. Besides, the call (in test [8]; in the test with CYP2C8 (gene 1558); in test [14]; in [12]) was inactive. The AC50 in test [3] was 0.261 µM (active); in test [4] it was 0.239 µM (active); in [7] it was 0.204 µM (active); in test [9], 0.132 µM (active); with CYP2C9 (gene 1559) it was 0.175 µM (active); with CYP2E1 (gene 1571), 0.304 µM (active).

The values are drawn from PubChem BioAssay (EPA / NIEHS).
